Test results taken from ChEMBL document CHEMBL1961873, “Compounds: GSK PKIS; Assays: Nanosyn kinase panel” (2012).

Key:
[1] = target: Protein kinase C gamma type (Homo sapiens) (UniProt P05129); settings: at 1 µM;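 also: each value is an averaged percent inhibition of the enzyme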
[2] = target: T1, Protein kinase C iota type (Homo sapiens) (UniProt P41743); settings: at 0.1 µM
T1 sequence (whole entry): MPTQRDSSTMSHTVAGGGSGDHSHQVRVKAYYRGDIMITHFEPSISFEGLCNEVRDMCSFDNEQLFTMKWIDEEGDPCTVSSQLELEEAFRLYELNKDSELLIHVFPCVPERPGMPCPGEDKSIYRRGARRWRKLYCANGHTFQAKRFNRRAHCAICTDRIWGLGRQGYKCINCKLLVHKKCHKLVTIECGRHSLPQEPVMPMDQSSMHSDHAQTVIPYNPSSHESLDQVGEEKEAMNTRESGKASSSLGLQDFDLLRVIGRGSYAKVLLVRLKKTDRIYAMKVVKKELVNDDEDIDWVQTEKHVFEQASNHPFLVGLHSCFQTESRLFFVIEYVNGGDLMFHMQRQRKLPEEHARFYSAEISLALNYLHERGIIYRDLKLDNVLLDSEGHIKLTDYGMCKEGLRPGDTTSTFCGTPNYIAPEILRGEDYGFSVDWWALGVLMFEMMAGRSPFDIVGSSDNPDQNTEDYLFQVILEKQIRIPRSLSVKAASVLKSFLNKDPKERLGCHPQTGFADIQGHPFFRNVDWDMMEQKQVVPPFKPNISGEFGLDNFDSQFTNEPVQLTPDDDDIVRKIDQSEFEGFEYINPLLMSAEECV

[3] = target: T1, Protein kinase C iota type (Homo sapiens); settings: at 1 µM
[4] = target: Protein kinase C theta type (Homo sapiens) (UniProt Q04759); settings: at 0.1 µM
Chain of Protein kinase C theta type (Homo sapiens) (Q04759 whole entry, looked up): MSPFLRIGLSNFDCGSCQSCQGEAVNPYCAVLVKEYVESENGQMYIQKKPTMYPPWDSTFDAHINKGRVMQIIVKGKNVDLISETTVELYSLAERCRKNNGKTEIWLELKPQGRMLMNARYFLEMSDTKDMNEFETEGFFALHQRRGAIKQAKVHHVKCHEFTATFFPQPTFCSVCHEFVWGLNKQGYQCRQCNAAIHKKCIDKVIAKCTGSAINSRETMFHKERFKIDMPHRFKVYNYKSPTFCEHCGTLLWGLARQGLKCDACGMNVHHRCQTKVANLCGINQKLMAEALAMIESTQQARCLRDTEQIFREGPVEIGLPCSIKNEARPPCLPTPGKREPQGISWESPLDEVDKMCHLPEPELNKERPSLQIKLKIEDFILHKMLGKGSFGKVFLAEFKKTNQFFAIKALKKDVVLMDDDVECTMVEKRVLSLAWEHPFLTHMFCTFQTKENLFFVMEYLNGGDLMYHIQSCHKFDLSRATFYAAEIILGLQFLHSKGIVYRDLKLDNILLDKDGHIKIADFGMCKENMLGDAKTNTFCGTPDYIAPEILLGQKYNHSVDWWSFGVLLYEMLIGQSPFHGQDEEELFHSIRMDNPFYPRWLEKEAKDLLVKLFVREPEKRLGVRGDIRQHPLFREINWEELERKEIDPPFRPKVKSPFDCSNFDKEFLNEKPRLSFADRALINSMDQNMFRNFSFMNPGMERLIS

[5] = target: Protein kinase C theta type (Homo sapiens) (UniProt Q04759); settings: at 1 µM
[6] = target: Protein kinase C beta type (Homo sapiens) (UniProt P05771); settings: at 0.1 µM
Chain of Protein kinase C beta type (Homo sapiens) (P05771 2-671 limits assumed): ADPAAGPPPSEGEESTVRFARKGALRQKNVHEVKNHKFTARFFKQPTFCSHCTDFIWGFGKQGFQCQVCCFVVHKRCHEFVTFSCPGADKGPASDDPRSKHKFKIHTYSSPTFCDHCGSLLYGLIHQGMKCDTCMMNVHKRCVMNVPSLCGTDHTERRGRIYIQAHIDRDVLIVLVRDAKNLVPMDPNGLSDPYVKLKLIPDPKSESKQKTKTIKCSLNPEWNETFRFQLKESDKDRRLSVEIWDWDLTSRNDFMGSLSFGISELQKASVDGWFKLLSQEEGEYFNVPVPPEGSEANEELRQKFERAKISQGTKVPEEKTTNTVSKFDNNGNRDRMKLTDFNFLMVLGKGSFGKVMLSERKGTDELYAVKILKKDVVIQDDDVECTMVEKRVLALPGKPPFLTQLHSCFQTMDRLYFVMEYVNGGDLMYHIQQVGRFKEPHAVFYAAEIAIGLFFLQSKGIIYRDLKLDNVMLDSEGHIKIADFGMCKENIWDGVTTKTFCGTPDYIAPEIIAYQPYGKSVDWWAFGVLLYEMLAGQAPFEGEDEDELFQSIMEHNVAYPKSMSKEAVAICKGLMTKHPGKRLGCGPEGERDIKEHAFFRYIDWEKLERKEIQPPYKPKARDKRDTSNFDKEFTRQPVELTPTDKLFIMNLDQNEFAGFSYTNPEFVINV

[7] = target: Protein kinase C beta type (Homo sapiens) (UniProt P05771); settings: at 1 µM
[8] = target: T2, Serine/threonine-protein kinase D1 (Homo sapiens) (UniProt Q15139); settings: at 0.1 µM
T2 sequence (whole entry): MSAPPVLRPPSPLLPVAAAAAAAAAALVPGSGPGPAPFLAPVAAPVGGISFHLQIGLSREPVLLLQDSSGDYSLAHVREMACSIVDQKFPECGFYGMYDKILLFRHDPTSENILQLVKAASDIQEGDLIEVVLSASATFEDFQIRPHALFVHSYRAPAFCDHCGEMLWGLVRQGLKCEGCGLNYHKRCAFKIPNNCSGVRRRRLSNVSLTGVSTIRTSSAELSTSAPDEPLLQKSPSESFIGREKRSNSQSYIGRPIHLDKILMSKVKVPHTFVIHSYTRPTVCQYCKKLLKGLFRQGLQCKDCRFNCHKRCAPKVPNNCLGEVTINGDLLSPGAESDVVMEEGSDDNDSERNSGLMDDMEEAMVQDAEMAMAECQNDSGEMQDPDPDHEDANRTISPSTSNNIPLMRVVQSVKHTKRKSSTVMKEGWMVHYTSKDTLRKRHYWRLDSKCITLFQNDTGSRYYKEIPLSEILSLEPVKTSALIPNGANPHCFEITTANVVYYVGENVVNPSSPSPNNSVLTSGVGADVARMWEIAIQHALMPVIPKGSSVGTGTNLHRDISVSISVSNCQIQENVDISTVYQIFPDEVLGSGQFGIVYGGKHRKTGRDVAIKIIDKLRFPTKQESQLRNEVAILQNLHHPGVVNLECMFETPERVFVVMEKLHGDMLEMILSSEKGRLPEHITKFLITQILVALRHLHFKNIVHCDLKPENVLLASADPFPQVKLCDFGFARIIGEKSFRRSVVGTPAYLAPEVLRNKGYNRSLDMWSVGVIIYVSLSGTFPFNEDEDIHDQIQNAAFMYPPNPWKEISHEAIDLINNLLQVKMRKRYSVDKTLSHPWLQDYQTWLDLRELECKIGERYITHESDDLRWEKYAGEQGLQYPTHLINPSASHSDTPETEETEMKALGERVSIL

[9] = target: T2, Serine/threonine-protein kinase D1 (Homo sapiens); settings: at 1 µM
[10] = target: T3, Serine/threonine-protein kinase D2 (Homo sapiens) (UniProt Q9BZL6); settings: at 0.1 µM
T3 sequence (whole entry): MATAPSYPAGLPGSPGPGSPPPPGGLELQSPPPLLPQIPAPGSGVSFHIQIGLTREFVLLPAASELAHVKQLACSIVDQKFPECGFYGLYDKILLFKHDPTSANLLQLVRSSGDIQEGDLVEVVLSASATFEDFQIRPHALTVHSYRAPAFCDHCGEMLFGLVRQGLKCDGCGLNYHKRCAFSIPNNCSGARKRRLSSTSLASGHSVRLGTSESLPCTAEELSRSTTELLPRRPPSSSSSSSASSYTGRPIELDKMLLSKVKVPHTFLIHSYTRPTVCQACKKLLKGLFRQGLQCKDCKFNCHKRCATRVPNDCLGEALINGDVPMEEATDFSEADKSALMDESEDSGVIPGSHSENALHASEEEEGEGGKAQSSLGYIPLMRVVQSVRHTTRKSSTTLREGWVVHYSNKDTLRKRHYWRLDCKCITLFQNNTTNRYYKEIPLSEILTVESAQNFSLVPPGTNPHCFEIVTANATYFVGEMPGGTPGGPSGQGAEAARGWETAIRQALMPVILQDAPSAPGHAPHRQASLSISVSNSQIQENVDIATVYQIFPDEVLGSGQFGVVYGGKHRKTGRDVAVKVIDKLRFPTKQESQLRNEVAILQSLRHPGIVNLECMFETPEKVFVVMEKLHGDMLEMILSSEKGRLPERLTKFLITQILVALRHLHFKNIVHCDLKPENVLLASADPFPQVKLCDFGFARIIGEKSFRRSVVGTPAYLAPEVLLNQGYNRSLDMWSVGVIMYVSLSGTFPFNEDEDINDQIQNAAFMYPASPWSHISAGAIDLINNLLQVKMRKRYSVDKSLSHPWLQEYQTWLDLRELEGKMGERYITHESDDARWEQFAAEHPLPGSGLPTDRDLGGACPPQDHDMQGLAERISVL

[11] = target: T3, Serine/threonine-protein kinase D2 (Homo sapiens); settings: at 1 µM
[12] = target: T4, Serine/threonine-protein kinase D3 (Homo sapiens) (UniProt O94806); settings: at 0.1 µM
T4 sequence (whole entry): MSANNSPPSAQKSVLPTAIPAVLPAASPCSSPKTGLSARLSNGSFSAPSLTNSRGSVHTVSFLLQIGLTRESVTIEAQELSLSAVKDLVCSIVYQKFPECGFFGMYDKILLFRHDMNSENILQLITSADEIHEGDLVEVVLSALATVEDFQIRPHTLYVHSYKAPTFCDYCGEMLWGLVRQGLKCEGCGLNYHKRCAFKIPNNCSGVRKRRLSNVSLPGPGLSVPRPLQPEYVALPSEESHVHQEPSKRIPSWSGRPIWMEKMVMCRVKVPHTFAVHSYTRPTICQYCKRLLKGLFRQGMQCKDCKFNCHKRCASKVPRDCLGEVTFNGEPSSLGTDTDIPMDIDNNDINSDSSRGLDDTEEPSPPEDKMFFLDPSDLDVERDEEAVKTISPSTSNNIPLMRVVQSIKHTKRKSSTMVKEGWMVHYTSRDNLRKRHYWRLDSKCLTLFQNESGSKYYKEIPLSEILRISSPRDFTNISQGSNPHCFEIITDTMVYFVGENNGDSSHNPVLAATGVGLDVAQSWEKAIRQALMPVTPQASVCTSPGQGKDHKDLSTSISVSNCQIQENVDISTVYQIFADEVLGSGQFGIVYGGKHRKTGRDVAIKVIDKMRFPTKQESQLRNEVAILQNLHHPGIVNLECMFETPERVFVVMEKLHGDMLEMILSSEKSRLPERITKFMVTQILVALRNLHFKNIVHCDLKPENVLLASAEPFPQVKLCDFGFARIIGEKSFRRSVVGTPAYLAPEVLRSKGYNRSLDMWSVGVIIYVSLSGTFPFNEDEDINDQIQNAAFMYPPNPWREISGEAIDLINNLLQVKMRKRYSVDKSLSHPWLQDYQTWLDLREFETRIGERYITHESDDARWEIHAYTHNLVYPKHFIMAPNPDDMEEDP

[13] = target: T4, Serine/threonine-protein kinase D3 (Homo sapiens); settings: at 1 µM
[14] = target: T5, cGMP-dependent protein kinase 1 (Homo sapiens) (UniProt Q13976); settings: at 0.1 µM
T5 sequence (whole entry): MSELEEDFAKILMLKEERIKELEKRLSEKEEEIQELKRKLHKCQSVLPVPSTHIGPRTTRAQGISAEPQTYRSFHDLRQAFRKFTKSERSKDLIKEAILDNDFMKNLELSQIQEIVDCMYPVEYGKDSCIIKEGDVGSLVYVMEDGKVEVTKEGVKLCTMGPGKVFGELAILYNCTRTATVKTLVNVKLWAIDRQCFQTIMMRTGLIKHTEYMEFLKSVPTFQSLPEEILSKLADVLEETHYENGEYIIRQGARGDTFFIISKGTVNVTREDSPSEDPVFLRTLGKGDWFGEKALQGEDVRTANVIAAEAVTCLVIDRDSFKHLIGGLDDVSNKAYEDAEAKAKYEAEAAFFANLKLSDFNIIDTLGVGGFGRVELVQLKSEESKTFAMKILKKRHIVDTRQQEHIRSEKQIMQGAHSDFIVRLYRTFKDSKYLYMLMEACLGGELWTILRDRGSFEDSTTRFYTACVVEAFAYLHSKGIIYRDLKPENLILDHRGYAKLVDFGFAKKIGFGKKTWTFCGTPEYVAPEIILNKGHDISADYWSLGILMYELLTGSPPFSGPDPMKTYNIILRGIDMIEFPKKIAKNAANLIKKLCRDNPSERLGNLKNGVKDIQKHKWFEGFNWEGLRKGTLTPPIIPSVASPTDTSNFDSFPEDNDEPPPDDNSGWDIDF

[15] = target: T5, cGMP-dependent protein kinase 1 (Homo sapiens); settings: at 1 µM
[16] = target: T6, cGMP-dependent protein kinase 2 (Homo sapiens) (UniProt Q13237); settings: at 0.1 µM
T6 sequence (whole entry): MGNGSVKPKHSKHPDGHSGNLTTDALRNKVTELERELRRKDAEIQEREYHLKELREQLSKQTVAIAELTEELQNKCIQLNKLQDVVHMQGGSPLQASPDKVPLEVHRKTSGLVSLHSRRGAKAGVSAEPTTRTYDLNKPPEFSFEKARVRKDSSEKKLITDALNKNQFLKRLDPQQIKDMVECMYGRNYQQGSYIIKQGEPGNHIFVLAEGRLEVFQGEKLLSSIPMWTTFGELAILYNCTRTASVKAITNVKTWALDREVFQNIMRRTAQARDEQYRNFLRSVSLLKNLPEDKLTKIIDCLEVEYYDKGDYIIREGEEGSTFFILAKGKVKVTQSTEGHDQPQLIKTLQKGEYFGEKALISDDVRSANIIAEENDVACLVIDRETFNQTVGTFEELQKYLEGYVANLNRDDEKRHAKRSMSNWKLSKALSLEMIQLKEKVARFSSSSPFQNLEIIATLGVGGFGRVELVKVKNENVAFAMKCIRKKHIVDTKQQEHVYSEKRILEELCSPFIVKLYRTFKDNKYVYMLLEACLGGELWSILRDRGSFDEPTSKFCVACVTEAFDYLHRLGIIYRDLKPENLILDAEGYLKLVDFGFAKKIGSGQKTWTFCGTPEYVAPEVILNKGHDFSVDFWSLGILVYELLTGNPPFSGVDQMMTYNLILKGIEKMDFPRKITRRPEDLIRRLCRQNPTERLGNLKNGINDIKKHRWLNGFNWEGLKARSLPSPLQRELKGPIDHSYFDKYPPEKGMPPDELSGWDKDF

[17] = target: T6, cGMP-dependent protein kinase 2 (Homo sapiens); settings: at 1 µM
[18] = target: T7, cAMP-dependent protein kinase catalytic subunit PRKX (Homo sapiens) (UniProt P51817); settings: at 0.1 µM
T7 sequence (whole entry): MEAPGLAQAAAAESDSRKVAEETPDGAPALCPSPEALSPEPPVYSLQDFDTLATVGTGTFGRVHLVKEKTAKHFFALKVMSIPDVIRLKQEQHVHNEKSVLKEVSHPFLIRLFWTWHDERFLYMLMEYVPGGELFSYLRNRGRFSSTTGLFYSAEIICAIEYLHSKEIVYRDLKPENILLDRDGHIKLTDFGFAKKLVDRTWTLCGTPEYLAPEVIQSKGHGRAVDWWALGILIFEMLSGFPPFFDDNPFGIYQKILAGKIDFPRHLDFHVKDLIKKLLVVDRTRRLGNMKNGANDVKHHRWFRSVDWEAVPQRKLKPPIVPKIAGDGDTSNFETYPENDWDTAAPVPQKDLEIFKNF

[19] = target: T7, cAMP-dependent protein kinase catalytic subunit PRKX (Homo sapiens); settings: at 1 µM
[20] = target: Rho-associated protein kinase 1 (Homo sapiens) (UniProt Q13464); settings: at 0.1 µM;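 also: values are mean percent inhibition of ROCK1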
Chain of Rho-associated protein kinase 1 (Homo sapiens) (Q13464 2-1354 limits assumed): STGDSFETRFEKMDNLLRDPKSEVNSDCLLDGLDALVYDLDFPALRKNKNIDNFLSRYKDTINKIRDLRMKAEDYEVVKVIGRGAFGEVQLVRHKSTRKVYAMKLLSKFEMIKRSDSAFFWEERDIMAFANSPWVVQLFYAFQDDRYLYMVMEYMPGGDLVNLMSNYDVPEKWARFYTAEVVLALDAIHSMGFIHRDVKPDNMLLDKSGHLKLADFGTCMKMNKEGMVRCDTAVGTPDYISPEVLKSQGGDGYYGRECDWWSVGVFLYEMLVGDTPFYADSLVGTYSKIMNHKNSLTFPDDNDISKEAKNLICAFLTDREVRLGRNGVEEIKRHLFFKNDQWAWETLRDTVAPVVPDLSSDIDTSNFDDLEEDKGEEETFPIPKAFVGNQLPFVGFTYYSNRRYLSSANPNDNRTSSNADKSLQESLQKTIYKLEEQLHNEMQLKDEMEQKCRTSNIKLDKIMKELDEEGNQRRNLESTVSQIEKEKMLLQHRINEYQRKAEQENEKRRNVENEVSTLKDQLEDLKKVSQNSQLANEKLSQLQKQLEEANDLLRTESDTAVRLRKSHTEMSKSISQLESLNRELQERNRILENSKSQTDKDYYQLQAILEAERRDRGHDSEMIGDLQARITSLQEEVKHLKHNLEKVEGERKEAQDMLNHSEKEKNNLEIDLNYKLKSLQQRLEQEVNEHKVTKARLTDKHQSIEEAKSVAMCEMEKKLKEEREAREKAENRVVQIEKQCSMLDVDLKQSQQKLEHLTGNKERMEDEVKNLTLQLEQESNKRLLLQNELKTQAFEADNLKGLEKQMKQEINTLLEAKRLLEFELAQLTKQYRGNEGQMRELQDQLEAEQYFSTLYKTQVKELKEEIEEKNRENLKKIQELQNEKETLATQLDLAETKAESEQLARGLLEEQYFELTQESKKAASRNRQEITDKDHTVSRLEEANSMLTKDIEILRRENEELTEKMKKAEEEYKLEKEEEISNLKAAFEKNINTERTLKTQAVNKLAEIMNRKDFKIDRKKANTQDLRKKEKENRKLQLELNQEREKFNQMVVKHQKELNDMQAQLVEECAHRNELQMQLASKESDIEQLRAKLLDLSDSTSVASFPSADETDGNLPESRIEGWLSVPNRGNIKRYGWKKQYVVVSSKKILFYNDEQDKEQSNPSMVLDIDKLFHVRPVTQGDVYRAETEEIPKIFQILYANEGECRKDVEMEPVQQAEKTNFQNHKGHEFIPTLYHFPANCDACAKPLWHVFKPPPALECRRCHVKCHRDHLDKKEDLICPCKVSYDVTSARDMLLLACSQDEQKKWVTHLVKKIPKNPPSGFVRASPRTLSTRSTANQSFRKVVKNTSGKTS

| Compound | inhibition [1] | inhibition [2] | inhibition [3] | inhibition [4] | inhibition [5] | inhibition [6] | inhibition [7] | inhibition [8] | inhibition [9] | inhibition [10] | inhibition [11] | inhibition [12] | inhibition [13] | inhibition [14] | inhibition [15] | inhibition [16] | inhibition [17] | inhibition [18] | inhibition [19] | inhibition [20] |
| --- | --- | --- | --- | --- | --- | --- | --- | --- | --- | --- | --- | --- | --- | --- | --- | --- | --- | --- | --- | --- |
| COc1ccc2cc(-c3c(-c4ccncc4)nc(-c4ccc([S+](C)[O-])cc4)n3C)ccc2c1 (stereo not given) | 0.94% | 0.48% | 2.02% | 1.01% | 0.27% | 0.67% | 3.79% | 2.99% | 5.01% | 3.94% | 4.99% | 3.54% | 4.91% | 1.31% | 4.18% | 2.83% | 4.08% | 1.36% | -0.32% | 0.49% |
| CCN1CCC(CC(=O)Nc2n[nH]c3nc(-c4cccs4)c(Br)cc23)CC1 | 1.17% | -1.06% | -1% | -1.26% | -0.68% | -1.4% | 2.84% | -1.83% | -1.4% | -2.1% | -1.32% | -2.16% | -0.88% | -1.47% | -0.36% | -0.23% | 1.17% | -0.98% | 0.48% | 0.12% |
| NCc1ccc(-c2nc(-c3ccc(Cl)c(O)c3)c(-c3ccncc3)[nH]2)cc1 | 0.42% | -0.2% | -0.02% | -0.02% | -0.18% | 0.76% | 10.8% | 0.78% | 2.64% | 1.57% | 4.23% | 0.72% | 1.93% | 0.03% | 2.4% | -0.25% | 3.58% | -0.67% | -2.14% | -0.61% |
